Experimental data from the supplement of paper PMC6555819.

Each sequence was assayed on PPARa:RXRa (NR concentration 270 nM, RXRa partner concentration 90 nM) (assay: PBM binding z-score (relative to random genomic background probes); higher = stronger binding; sequences stand for … in GC…GCGATTGACAGCGTAGAATGAAGG).
How it was run: (§1)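 On custom Agilent 4×180K arrays, double-stranded probes with 34-nt variable regions carried direct-repeat seeds, single-nucleotide variants, half-site ablations or random human genomic background. Ligand-free nuclear receptor dimers were applied for 1 h, and binding was read with antibodies against each partner (one per run). Binding z-scores come from regression-normalized fluorescence, with the random background probes as reference.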

| Sequence | PBM binding z-score |
| --- | --- |
| ACTCGGAGGACAAGGGTCAGAGCTACGCCAGTGA | 3.37 |
| AGAATTAGGTTATACGTAGATCAGGGAAGAAAGT | 2.29 |
| ATATGTAGGTTATCGGTTCATTCAGTTTGCGCAT | 3.91 |
| TCTGCTAGGTCAGTTGGTAAGCTAACGAGCTGCC | 0.96 |
| ACTAGCAGGCCAAGGGTCACTCAGGATTAGTCCG | 4.39 |
| CCTAGAAGGCCAGGGTCACTCAAGCATTTCGCTT | 3.12 |
| ATCTCTAGGTAAAGTTCAGTGTAAGATCGATAGA | 2.47 |
| CTAACTAGGTCAAGGACAGTGAATCTCCGCACGC | 4.99 |
| ACTATTAGGTGACTTAGGGCAACCGATACGACGC | 1.27 |
| CCTACTGGGCCAAAAAGATCATTGATGCCGATAA | 0.11 |
| CCAGACAGGTGAAAGGTAACTCGGTCTGGTACGC | 3.46 |
| TCTAGTTGGTCAAAGGTCACACATTCGAAATGCG | 6.86 |
| TCTAGTTGGTCGAAGGTCACACACTCGAAATGCG | 4.57 |
| ATCTCTAGCTAACCAAGTTCAGTGAATGCCGAAC | -0.0272 |
| CGTCCAAGGTCAGCAAGTCAGTGAAAGCGACGTG | 4.25 |
| ATCGAAAGGTCGATGTGAGTATAGAGAAAGGGAA | 3.35 |
| TTACCAAGGTGAACGTCGTTGATCCCTCTGTAGA | 1.99 |
| AGAACGAGGGCACGCTGAGTTGATAGCAGAGTAG | 2.36 |
| CATACAGGGTCAGCTAGGCGAGAGTAGGGACGGC | 4.19 |
| CGTCCATGGTCAATGCTAGGTCAGTGAAAGCATT | 0.49 |

| Sequence | PBM binding z-score |
| --- | --- |
| CCGACTGGTGCAGAAAGGTTACCATACCATCCGG | 1.73 |
| ATACGTAGGTTAGCTGGGGTCATTCAGACTAGGC | 4.24 |
| TCTAGTTGGTCACGGTGGTCACACACGACGGGTA | 1 |
| ATATGTAGGTTAAGGGTTATTCAGGTTGGTTCGC | 5.82 |
| TCTGCTACGTCAGTTGGTCAGCTAACGAGCTGCC | -0.303 |
| TCATATAGGTAAACAGGGGAAAGTCCGTAAGTTA | 1.61 |
| ACTATTAGTTGAGACGAGGGCAACCGCTAGGTTG | 0.374 |
| TCTCTGAGGACACGAAAGGTCAGAGCTCGACATC | 3.53 |
| CCTAATGGGCCACGAAAGGTCATTGATTCAGTGA | 4.42 |
| TCTAGTTGGTCAAAGGTCACACGCTCGAAATGCG | 6.6 |
| CCTATTGGGCCATCAGGTCATTGATATCAACGTT | 2.25 |
| TGAATGAGGTTAAAGAGCAGGGAACGTGGCGTCG | 4.23 |
| GTTCGGAGGACAAGGTCAGAGCTTTGTCCGTAGA | 2.16 |
| TCATATAGGTAATACAGGTGAAAGCCGGCATCTA | 1.96 |
| GCTTACGGGTCAAAGGTTATTGCATGAATAGAAT | 6.84 |
| TCTAGTAGGTTACCAATGGGGCATTCAGCTTTCT | 2.14 |
| CGAACGATGGCATGAGTTGATAGCAAATGCCGAT | -0.496 |
| CCGACTGGGGCCGAAAGGTTACCATACCATCCGG | 2.02 |
| CGTCCAAGGTCAAAGGTCAGTTAAGAGATGACGG | 7.44 |
| CCTAGCAGGCCAGGGTCACTCAAGCATTTCGCTT | 3.1 |

These sequences were tested on PPARg:RXRa (NR concentration 180 nM, RXRa partner concentration 90 nM) in the same assay as above.
How it was run: as §1

| Sequence | PBM binding z-score |
| --- | --- |
| ACTCGGAGGACAAGGGTCAGAGCTACGCCAGTGA | 4.49 |
| AGAATTAGGTTATACGTAGATCAGGGAAGAAAGT | 2.76 |
| ATATGTAGGTTATCGGTTCATTCAGTTTGCGCAT | 5.47 |
| TCTGCTAGGTCAGTTGGTAAGCTAACGAGCTGCC | 0.118 |
| ACTAGCAGGCCAAGGGTCACTCAGGATTAGTCCG | 7.87 |
| CCTAGAAGGCCAGGGTCACTCAAGCATTTCGCTT | 0.628 |
| ATCTCTAGGTAAAGTTCAGTGTAAGATCGATAGA | 3.17 |
| CTAACTAGGTCAAGGACAGTGAATCTCCGCACGC | 8.18 |
| ACTATTAGGTGACTTAGGGCAACCGATACGACGC | 1.85 |
| CCTACTGGGCCAAAAAGATCATTGATGCCGATAA | 0.525 |
| CCAGACAGGTGAAAGGTAACTCGGTCTGGTACGC | 5.96 |
| TCTAGTTGGTCAAAGGTCACACATTCGAAATGCG | 11.5 |
| TCTAGTTGGTCGAAGGTCACACACTCGAAATGCG | 7.43 |
| ATCTCTAGCTAACCAAGTTCAGTGAATGCCGAAC | -0.107 |
| CGTCCAAGGTCAGCAAGTCAGTGAAAGCGACGTG | 2.21 |
| ATCGAAAGGTCGATGTGAGTATAGAGAAAGGGAA | 1.66 |
| TTACCAAGGTGAACGTCGTTGATCCCTCTGTAGA | 0.984 |
| AGAACGAGGGCACGCTGAGTTGATAGCAGAGTAG | 2.01 |
| CATACAGGGTCAGCTAGGCGAGAGTAGGGACGGC | 2.92 |
| CGTCCATGGTCAATGCTAGGTCAGTGAAAGCATT | -0.131 |

| Sequence | PBM binding z-score |
| --- | --- |
| CCGACTGGTGCAGAAAGGTTACCATACCATCCGG | 0.848 |
| ATACGTAGGTTAGCTGGGGTCATTCAGACTAGGC | 1.72 |
| TCTAGTTGGTCACGGTGGTCACACACGACGGGTA | 1.15 |
| ATATGTAGGTTAAGGGTTATTCAGGTTGGTTCGC | 10.4 |
| TCTGCTACGTCAGTTGGTCAGCTAACGAGCTGCC | -0.674 |
| TCATATAGGTAAACAGGGGAAAGTCCGTAAGTTA | 1.52 |
| ACTATTAGTTGAGACGAGGGCAACCGCTAGGTTG | 0.327 |
| TCTCTGAGGACACGAAAGGTCAGAGCTCGACATC | 1.56 |
| CCTAATGGGCCACGAAAGGTCATTGATTCAGTGA | 3.05 |
| TCTAGTTGGTCAAAGGTCACACGCTCGAAATGCG | 12 |
| CCTATTGGGCCATCAGGTCATTGATATCAACGTT | 1.29 |
| TGAATGAGGTTAAAGAGCAGGGAACGTGGCGTCG | 4.98 |
| GTTCGGAGGACAAGGTCAGAGCTTTGTCCGTAGA | 0.427 |
| TCATATAGGTAATACAGGTGAAAGCCGGCATCTA | 1.68 |
| GCTTACGGGTCAAAGGTTATTGCATGAATAGAAT | 11.3 |
| TCTAGTAGGTTACCAATGGGGCATTCAGCTTTCT | 2.38 |
| CGAACGATGGCATGAGTTGATAGCAAATGCCGAT | 0.77 |
| CCGACTGGGGCCGAAAGGTTACCATACCATCCGG | 1.09 |
| CGTCCAAGGTCAAAGGTCAGTTAAGAGATGACGG | 10.5 |
| CCTAGCAGGCCAGGGTCACTCAAGCATTTCGCTT | 0.907 |
